Sampled rows, rich in hits. Any-hit rate of the full collection: about 8.3%.
Giardia kill: Giardia lamblia killing; activity change, % at 7.66 µM, hits read low; AID 540267; Giardia lamblia trophozoite viability; 0.15% of 340,000 active; in the data active = activity change below about -80%; inconclusive = between about -30% and that limit;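 also: parasites exposed to compound for two days anaerobically before the ATP read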
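Killing of trophozoites was scored by loss of ATP luminescence after a 48 hrs anaerobic exposure to compounds at 37 deg C, using 100 cells per well.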
BCR signal inh: inhibitors of chronic active B-cell receptor signaling. ABC-DLBCL IkBa-CBG/CBR reporter, luminescence ratio, 4 h. Potency, µM (highest dose often 46.1 µM), usual class: inhibitors. 0.05% of 340,000 active; active = well fitted inhibition curve with a large enough effect in the signal ratio, with a control signal flat, not every such curve was filed as active; inconclusive = small, poorly fitted or top-dose-only effect, or effect the other way, or a change in a side signal; the % refers to the signal ratio
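Compounds up to 46 uM were incubated four hours with TMD8 cells whose green CBG68 luciferase is fused to IkappaBalpha; red CBR luminescence normalised the signal, and concentration-effect curves were fitted to fusion, red and ratio data.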
Gal4-VP16 FLuc: Gal4-VP16 reporter inhibition counter-screen; AID 2546; 3.5% of 310,000 active; Drosophila S2 Gal4-VP16 UAS-luciferase, luminescence, 20 h; Potency, µM (series often up to 53.6 µM), hits mostly inhibitors;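 also: Gal4-VP16 expression switched on by copper sulfate through the metallothionein promoter; nearly all actives have a fitted effect of over 50% in size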
RORg inh: inhibitors of mouse ROR gamma transcriptional activity | Drosophila S2 Gal4-RORgamma UAS-luciferase reporter, 20 h | Potency, µM (doses to about 53.6 µM), most hits filed as inhibitors | 5.4% of 310,000 active | AID 2551; also: nearly all actives have a fitted effect of over 60% in size
Target sequence (P51450 whole entry, looked up, the tested form may be a part): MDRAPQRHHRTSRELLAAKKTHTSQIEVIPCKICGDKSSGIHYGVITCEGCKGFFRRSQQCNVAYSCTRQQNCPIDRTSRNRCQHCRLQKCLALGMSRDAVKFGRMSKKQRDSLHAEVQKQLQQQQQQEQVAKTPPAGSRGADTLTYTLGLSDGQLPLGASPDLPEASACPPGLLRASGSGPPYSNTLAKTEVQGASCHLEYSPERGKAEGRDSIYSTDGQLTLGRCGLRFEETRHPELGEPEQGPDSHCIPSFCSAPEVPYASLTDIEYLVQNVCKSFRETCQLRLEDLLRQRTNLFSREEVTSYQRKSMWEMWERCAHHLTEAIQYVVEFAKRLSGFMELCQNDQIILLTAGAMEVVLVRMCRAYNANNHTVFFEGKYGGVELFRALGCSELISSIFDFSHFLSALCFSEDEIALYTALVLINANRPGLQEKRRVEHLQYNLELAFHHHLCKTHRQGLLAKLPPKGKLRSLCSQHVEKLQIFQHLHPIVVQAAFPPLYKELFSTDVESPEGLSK
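Compounds are pin-transferred onto Drosophila Schneider cells expressing a copper-inducible Gal4–ROR gamma transactivation domain fusion. After 1 hr, copper sulfate is added to 700 uM final; luciferase is read 20 hr later.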
SW480 rereplic: induces DNA re-replication in SW480 colon adenocarcinoma cells; SW480 DNA re-replication, Hoechst DNA content imaging, 48 h; Potency, µM (top dose mostly 46.1 µM), usual class: activators; 1.8% of 340,000 active; AID 624297; also: nearly all actives have a fitted effect of over 55% in size
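Per well, 250 cells were exposed to pinned compound for 48 hr. Nuclear DNA was visualised with Hoechst (40 min, 37 C) and total object intensity recorded by fluorescence scanning.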
MCF10A rereplic: inducers of DNA re-replication in MCF 10A breast cells; MCF 10A DNA re-replication, Hoechst nuclear intensity, 48 h; Potency, µM (top dose mostly 46.1 µM), actives largely listed as activators; 2.9% of 350,000 active; AID 624296; also: nearly all actives have a fitted effect of over 50% in size
Hits are given with their value; - = inactive; ? = inconclusive; . = no result shown; [ ] = another dose, or the depositor's remark. Unless noted, calls follow the shape of the dose curve; as a rule, active = well fitted curve in the direction sought with a large enough effect; inconclusive = small, poorly fitted or top-dose-only effect, or another doubt; inactive = no such curve, though single readings can be large; an effect the other way counts as inactive or inconclusive.

SMILES	Giardia kill	BCR signal inh	Gal4-VP16 FLuc	RORg inh	SW480 rereplic	MCF10A rereplic
COc1cc([N+](=O)[O-])cc(/C=N/NC(=O)c2cncc(Br)c2)c1O	-	?	?	2.8µM	-	?
CC1(C)Cc2ccccc2C2=NNC(=O)C2=N1	-	?	?	?	8.2µM	?
COc1ccc(N2CCN(c3cc(C)c4ccc(C)cc4n3)CC2)cc1	-	?	-	-	-	21µM
COc1cccc(NC(=O)CSC2=Nc3ccccc3C3=NC(CC(=O)NCCc4ccccc4)C(=O)N23)c1 (centres undefined)	.	-	.	.	.	.
O=C(CCCCCn1c(=S)[nH]c2cc3c(cc2c1=O)OCO3)N1CCN(Cc2ccccc2)CC1	-	?	.	-[0.365 µM]	?	21µM
O=C(NCC1CCCO1)c1cccs1 (centres undefined)	-	-	-	-	-	-
Cc1cc(CSc2ccccc2)ccc1NC(=O)c1ccc(Cl)c([N+](=O)[O-])c1	-	-	-	-	-	18µM
O=[N+]([O-])c1cc(Cl)c(O)c2ncccc12	-	?	1.3µM	0.71µM	10µM	?
CCN(CC)CCCn1c(-c2ccccc2)nc2c(NCc3ccccc3)nc(C)nc21	.	.	-	-	.	.
Cc1ccc(C2=NN(C(=O)CCl)C(c3cccs3)C2)o1 (centres undefined)	-	?	?	?	5.8µM	?
Cc1cc([N+](=O)[O-])cc2c1NC(=O)C2(O)N1CCOCC1 (centres undefined)	-	?	?	11µM	-	-
Cc1cc(NC(=O)/C(C#N)=C/c2ccc(-c3cccc(C(F)(F)F)c3)o2)n(-c2ccccc2)n1	-	-	?	-	.	?
Cc1ccc2nc(C3CCCN3Cc3nc(CCC(C)C)no3)[nH]c2c1 (centres undefined)	-	-	20µM	7.1µM	-	-
COC(=O)c1ccccc1NC(=S)NC(=O)c1ccccc1	-	-	?	1µM	-	-
O=C(N/N=C\c1ccc(-c2ccccc2[N+](=O)[O-])o1)C1COc2ccccc2O1 (centres undefined)	-	?	?	?	?	-
COc1ccc(C2CC(c3cccc(Cl)c3)=NN2c2ccc(S(N)(=O)=O)cc2)cc1 (centres undefined)	-	-	.	.	2.1µM	1.3µM
COCCn1nnnc1CN1CCN(C(=O)c2ccco2)CC1	-	-	-	-	-	?
Fc1ccc(CNC(=S)NCc2ccccc2)cc1	?	-	?	11µM	-	-
Cc1csc(=O)n1CCC(=O)OC(C)C(=O)NCc1ccccc1 (centres undefined)	-	-	.	.	?	-
CC(=O)Nc1cccc(NC(=O)CSc2nc(=O)n3cccc(C)c3n2)c1	-	-	.	.	-	-
C/C(=N\Nc1nc(N2CCOCC2)nc(N2CCOCC2)n1)c1cccs1	-	-	-	-	-	-
CSC(=NC#N)N1CCN(c2ccccc2)CC1	-	-	?	-	-	-
CCOc1ccc(CN(CCC#N)C(=S)NC(=O)c2ccccc2)cc1	-	-	0.447µM	0.398µM	?	?
CCOC(=O)c1ccc(NC(=O)Nc2ncc(Cl)cc2Cl)cc1	.	-	-	-	.	.
CN(C)N1C(=O)C2C3C=CC(O3)C2C1=O (centres undefined)	-	.	.	.	-	-
SMILES	Giardia kill	BCR signal inh	Gal4-VP16 FLuc	RORg inh	SW480 rereplic	MCF10A rereplic
O=c1[nH]c(=O)n(Cc2ccco2)c2c1C(C(F)(F)F)(C(F)(F)F)N=C(CCC1CCCCC1)N2	-	-	?	-	-	-
COc1ccc(OC)c(Cc2nnc(CCC(=O)N3CCCCC3c3nccs3)o2)c1 (centres undefined)	-	?	-	-	-	-
COCc1cc(C)nc(SCc2ccccc2)c1C#N	-	?	-	-[1.91 µM]	-	-
Cc1ccc(N(CC(=O)Nc2ccc(-c3nc4ccc(C)cc4s3)cc2)S(C)(=O)=O)cc1	-	-	-	-	?	16µM
Cn1cccc1C(=O)N1CCN(c2cccc(C(F)(F)F)c2)CC1	-	?	-	-	-	-
CCOc1ccc(CN2CCNC(=O)C2CC(=O)NCc2ccccn2)cc1 (centres undefined)	-	?	-	11µM	-	?
CC1CCc2nc3ccccc3c(C(=O)OCC(=O)NC3CCS(=O)(=O)C3)c2C1 (centres undefined)	-	-	-	-	-	-
CCn1ccnc1CN(C)Cc1nc(-c2cccc(Cl)c2)no1	-	-	-	17.8µM	-	-
O=S(=O)(c1ccc2ncccc2c1)N1CCN(c2nc(-c3cccs3)nc3ccccc23)CC1	-	.	.	.	.	.
O=C(O)C1C2CCC(C2)C1C(=O)NCCC1=CCCCC1 (centres undefined)	-	-	-	-	0.52µM	-
CC(C)CN(C(=O)CCCc1nc2ccccc2c(=O)[nH]1)c1c(N)n(Cc2ccccc2)c(=O)[nH]c1=O	-	-	.	.	-	-

Screens from PubChem BioAssay.
